Screens deposited in PubChem BioAssay by Broad Institute.
STK33 inh – inhibitors of human STK33 kinase; inhibition, % at 12.5 µM; ADP-Glo luminescence, MBP substrate; actives 0.44% (n = 27,000); Q9BYT3; in the data active = inhibition above about 20%; inconclusive = no clear call, values can overlap the other calls
Target sequence (Q9BYT3 whole entry, looked up): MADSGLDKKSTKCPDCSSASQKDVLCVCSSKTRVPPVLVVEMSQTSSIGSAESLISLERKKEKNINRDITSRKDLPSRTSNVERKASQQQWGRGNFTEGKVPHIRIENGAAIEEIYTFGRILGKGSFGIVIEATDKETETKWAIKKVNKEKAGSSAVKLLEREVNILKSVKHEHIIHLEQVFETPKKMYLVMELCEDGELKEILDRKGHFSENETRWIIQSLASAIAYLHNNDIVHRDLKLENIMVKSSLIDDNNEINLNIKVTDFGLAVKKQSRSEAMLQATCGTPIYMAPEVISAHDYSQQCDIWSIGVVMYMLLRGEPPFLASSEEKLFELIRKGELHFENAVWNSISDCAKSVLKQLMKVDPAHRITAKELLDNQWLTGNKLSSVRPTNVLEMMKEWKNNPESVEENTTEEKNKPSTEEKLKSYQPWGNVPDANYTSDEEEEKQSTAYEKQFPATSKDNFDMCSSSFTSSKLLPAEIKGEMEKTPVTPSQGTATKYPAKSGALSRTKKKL
mut p53 react – re-activators of the mutant p53 pathway; SW480 PUMA-promoter luciferase, p53 mutant reactivation; activation, % at 9.98 µM; actives 1.5% (n = 28,000); in the data active = activation above about 52%; inconclusive = no clear call, values can overlap the other calls
ID4 SMM – binds human ID4 protein on microarray; P47928; small molecule microarray, Flag-ID4 binding, fluorescence F/B; calls only; actives 1.2% (n = 31,000); AID 624137; call rule not given here;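 note: a binder raises fluorescence above local background on the spot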
Active calls of the source: *; i = inactive; ? = inconclusive; nt = no result shown; + = active, no number. Most compounds without a hit are left out; they make up all but 2% or so of the library.

SMILES	STK33 inh	mut p53 react	ID4 SMM
O=C(COc1ccc(Cl)cc1CO)Nc1ccc(F)cc1	0	69*	i
COc1ccc(C(=O)NCC(=O)Nc2cc(OC)ccc2OC)cc1	0	1	+
COc1cc(SC)ccc1-c1nc2ccncc2[nH]1	12	59*	i
COc1ccc(-c2coc3c(OC)c(OC)cc(OC)c3c2=O)cc1	0	nt	i
COc1cccc(-c2ccc3c(c2)O[C@H](CN(C)C(C)=O)[C@@H](C)CN([C@@H](C)CO)S3(=O)=O)c1	nt	-3	nt
O=C(COc1ccccc1CO)Nc1ccccc1	-4	77*	i
Cc1ccc(-c2nc3ccccc3o2)cc1NC(=O)COc1ccccc1	0	-11	i
COc1ccc2c(=O)c(-c3ccc(OC)c(OC)c3)coc2c1	nt	124*	i
Cc1ccc(NC(=O)COc2ccc(Br)cc2CO)cc1	0	68*	i
O=C(COc1ccc(CO)cc1)Nc1ccccc1	-6	66*	i
N#Cc1ccc(NC(=O)CCN2C(=O)c3ccccc3C2=O)cc1	-1	39	i
OC(COc1ccc(Cl)cc1)CSc1ccccn1 (configuration not stated)	4	78*	i
CCn1c(SCC(=O)Nc2ccc(Cl)cc2)nnc1-c1ccco1	-2	20	i
C[C@@H]1CN([C@H](C)CO)C(=O)c2cc(NS(=O)(=O)c3cn(C)cn3)ccc2O[C@H]1CN(C)Cc1ccccc1	nt	12	i
CCCCCC[C@H](O)[C@@H]1C[C@@H](O)C2=C(O1)[C@@H](O)CCC2=O	0	-8	i
Cc1ccccc1NC(=O)CSc1nc2cc3ccccc3cc2[nH]1	3	-34	i
O=C(O)c1ccc(NS(=O)(=O)c2cccc(C(=O)Nc3ccccc3)c2)cc1	2	-5	i
CC(C)(OC(=O)c1ccccc1)[C@@H]1Cc2cc3ccc(=O)oc3cc2O1	-1	13	i
COc1ccc(OC)c(NC(=O)CNC(=O)c2ccc(C(C)(C)C)cc2)c1	-1	7	i
Cc1ccnc(SCC(=O)Nc2oc(-c3ccccc3)c(-c3ccccc3)c2C#N)n1	-6	10	i
C=C(C(=O)O)C(CCCCC(C)O)C(=O)O (configuration not stated)	-2	4	i
C[C@@H]1CCCCO[C@H](CN(C)S(=O)(=O)c2cccs2)[C@@H](C)CN([C@H](C)CO)C(=O)c2cc(NC(=O)CCC(F)(F)F)ccc2O1	-4	nt	nt
C[C@H]1CN([C@@H](C)CO)C(=O)c2cc(-c3cccnc3)cnc2O[C@@H]1CN(C)C(=O)C1CCOCC1	nt	5	nt
CC(C)(C)C(=O)CSc1nnc(-c2ccco2)o1	2	70*	i
C[C@H](CO)N1C[C@H](C)[C@@H](CN(C)S(=O)(=O)c2cccs2)Oc2ccc(NC(=O)CCCN(C)C)cc2C1=O	nt	6	+
SMILES	STK33 inh	mut p53 react	ID4 SMM
COc1cccc(C(Nc2cc(C)ccn2)c2ccc3ccc(C)nc3c2O)c1 (configuration not stated)	2	11	i
OC(COc1ccc2ccccc2c1Br)Cn1cnc(-c2ccccc2)c1 (configuration not stated)	1	5	i
Cc1cc(Cl)c(S(=O)(=O)Nc2ccc(I)cc2)cc1OCC(N)=O	2	-14	i
COC(=O)c1ccccc1NC(=O)CSc1nnc(-c2ccc(Cl)cc2)o1	5	20	i
CN1CCc2cccc3c2[C@H]1Cc1ccc(O)c(O)c1-3	24*	nt	i
CCn1c(SCC(=O)Nc2ccccc2F)nnc1-c1cccc(N)c1	-3	6	i
O=C(COc1ccc2ccccc2c1Br)NCc1ccco1	-5	85*	i
COC(=O)[C@@]1(Cc2ccccc2N=[N+]=[N-])N=C(c2ccc(OCCCO)cc2)O[C@H]1c1ccccc1N=[N+]=[N-]	10	nt	nt
C[C@@H]1CN([C@H](C)CO)C(=O)c2cc(-c3ccncc3)cnc2O[C@@H]1CN(C)C(=O)C1CCOCC1	nt	13	+
O=C(CSc1nnc(-c2ccco2)o1)Nc1cccc2ccccc12	-2	9	i
COC(=O)c1sccc1-c1ccc(-c2ccn(C(=O)c3ccc(Cl)cc3)n2)o1	nt	97*	i
COCCOC(=O)N1C(=O)[C@@]2(c3cc(C#CCC(C(=O)OC)C(=O)OC)ccc31)[C@H](C(=O)N1CCN(c3ncccn3)CC1)[C@H]1C(=O)O[C@H](c3ccccc3)[C@H](c3ccccc3)N1[C@@H]2c1ccccc1OCCO	1	nt	i
O=C(/C=C/c1ccccc1)OC[C@H]1O[C@@H](O[C@@H]2CC(C(=O)O)=C[C@@H](O)[C@H]2O)[C@H](O)[C@@H](O)[C@@H]1O	0	nt	nt
COc1ccc(S(=O)(=O)n2cc(-c3ccc(C)cc3)c(N)n2)c(OC)c1	1	-18	i
O=C(NCCC(c1ccc(F)cc1)c1ccco1)c1cccs1 (configuration not stated)	-2	50*	i
C[C@H](CO)N1C[C@H](C)[C@@H](CN(C)C(=O)c2ccccc2)OCCCC[C@H](C)Oc2ccc(NS(C)(=O)=O)cc2C1=O	nt	-2	+
Cc1cc(N2CC(C)CC(C)C2)nc2ccc(NC(=O)CCC(=O)Nc3ccc(F)cc3Cl)cc12 (configuration not stated)	nt	-27	i
C[C@@H]1CN([C@H](C)CO)C(=O)c2cc(C3=CCCC3)cnc2O[C@H]1CN(C)C(=O)Cc1ccncc1	nt	2	+
COC(=O)c1cc(C(=O)NCc2ccccn2)cc([N+](=O)[O-])c1	3	0	i
C=CCNC(=O)[C@H]1[C@@H]2C(=O)O[C@@H](c3ccccc3)[C@@H](c3ccccc3)N2[C@@H](c2ccc(OCCO)cc2)[C@]12C(=O)N(C(=O)OCCOC)c1ccc(C#CC3=CCCCC3)cc12	9	nt	i
Cc1c(CCC(=O)O)c(=O)oc2cc(OCc3ccc(Cl)c(Cl)c3)ccc12	0	8	i
C=CCOC(=O)[C@H]1[C@@H]2C(=O)O[C@@H](c3ccccc3)[C@@H](c3ccccc3)N2[C@@H](c2ccc(OCCOC(=O)[C@@H]3C[C@@H]4C(=O)N[C@@H](Cc5ccccc5)C(=O)N4[C@@H]3c3cccc(OCCO)c3)cc2)[C@]12C(=O)Nc1ccc(I)cc12	13	nt	i
O=C1/C(=C/c2ccc(-c3nn[nH]n3)cc2)C(c2ccccc2)Oc2ccccc21 (configuration not stated)	-5	nt	nt
COc1ccc(NC(=O)C23CC4CC(C2)CC(C(=O)Nc2ccc(OC)cc2OC)(C4)C3)c(OC)c1	-2	-4	i
O=C(O)CCC(=O)Nc1cccc(C(F)(F)F)c1	1	-6	i
C/C=C/c1ccc2c(c1)O[C@H](CN(C)S(=O)(=O)c1ccccc1OC)[C@H](C)CN([C@@H](C)CO)S2(=O)=O	nt	-9	+
CC(C)CNC(=O)C(=O)NCc1ccccn1	-5	2	i
COc1ccc2nc(Nc3nc(C)c(CCC(C)C)c(=O)[nH]3)nc(C)c2c1	0	30	i
